An excerpt weighted towards active compounds, which were near 6.1% of everything screened.
D1 antag: human D1 dopamine receptor antagonism. P21728. HEK293 TREx D1 cells, calcium flux, dopamine EC80; stronger effect = lower value. activity change, negative = inhibition, % at 10 µM. 3.2% of 360,000 active. AID 504652; in the data active = activity change below about -30%
Target sequence (P21728 whole entry, looked up): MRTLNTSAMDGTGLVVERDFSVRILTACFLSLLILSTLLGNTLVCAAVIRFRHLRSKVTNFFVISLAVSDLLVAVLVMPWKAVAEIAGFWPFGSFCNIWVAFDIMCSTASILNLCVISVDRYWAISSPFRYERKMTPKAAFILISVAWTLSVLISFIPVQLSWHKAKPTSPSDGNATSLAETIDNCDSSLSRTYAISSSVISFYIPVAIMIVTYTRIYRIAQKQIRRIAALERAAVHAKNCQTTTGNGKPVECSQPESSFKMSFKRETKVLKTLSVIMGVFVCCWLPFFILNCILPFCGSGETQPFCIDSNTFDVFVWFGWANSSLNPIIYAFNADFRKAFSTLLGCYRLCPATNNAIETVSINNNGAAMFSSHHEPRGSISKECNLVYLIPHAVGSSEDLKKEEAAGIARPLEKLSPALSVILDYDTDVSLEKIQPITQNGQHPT
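Tetracycline-induced HEK293 Trex D1 cells, force-coupled to calcium, dye-loaded; compounds added and read 180 s, then EC80 dopamine added and calcium flux tracked kinetically another 180 s.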
D1 PAM: human D1 dopamine receptor positive modulation. P21728. HEK293 TREx D1 cells, calcium flux, dopamine EC20 potentiation. potentiation, % at 10 µM. 0.036% of 360,000 active. AID 504651; in the data active = potentiation above about 30%
DRD3 agonist: agonists of human D3 dopamine receptor; max activation, %; P35462; D3R DiscoveRx beta-arrestin cells, luminescence, 90 min; 0.58% of 410,000 active; AID 652048; in the data active = max activation above about 30%
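Cells at 1500/well, incubated overnight, then treated with pinned compounds (dopamine as control) for 90 min at 37 degrees C. DiscoveRx reagent added for 30 - 60 minutes at room temperature; luminescence read.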
D1 ag: human D1 receptor agonism. HEK293 T-REx D1 cells, calcium flux, agonist mode. AID 504660. activation, % at 2 µM. 1% of 360,000 active. P21728; in the data active = activation above about 30%
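Tetracycline-induced HEK293 TREx D1 cells, force-coupled to calcium signalling, were dye-loaded with a no-wash calcium kit. Compound was pin-added after a 10 s baseline. Fluorescence was read kinetically at 1 cycle/s for 180 s, with calcium rises flagged as agonism.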
D3 antag: antagonists of human D3 dopamine receptor; P35462; D3R cells, DiscoveRx beta-arrestin luminescence, antagonist mode; stronger effect = lower value; max response, negative = inhibition, %; 2.5% of 360,000 active; AID 652054; in the data active = max response below about -50%; inconclusive = no clear call, values can overlap the other calls
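Cells plated overnight at 1500 cells/well, then exposed to library compounds with dopamine controls for 90 minutes at 37 degrees C. DiscoveRx reagent added for 30–60 minutes at room temperature; luminescence read, quantitative HTS format.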
A number is an active result; . = inactive; ? = inconclusive; / = not tested or not shown.

SMILES	D1 antag	D1 PAM	DRD3 agonist	D1 ag	D3 antag
COc1ccc(N2CCN(S(=O)(=O)c3c(C)nc4sc(C)cn4c3=O)CC2)cc1	.	.	.	.	/
O=C(NCCN1CCN(Cc2ccccc2)CC1)Nc1cc(Cl)cc(Cl)c1	.	.	.	30	.
CCc1ccc(S(=O)(=O)c2nnn3c2nc(NC2CCCCCC2)c2sccc23)cc1	.	.	.	.	/
COc1ccc(/C=C/C(=O)c2ccccc2)cc1COc1ccccc1F	.	.	.	38	.
COc1ccc(Cn2c(SCc3ccc(C(=O)NC(C)c4ccccc4)cc3)nc3cccnc32)cc1 (stereo unspecified)	.	.	.	.	/
O=C(O)CC1S/C(=N/N=C/C=C/c2ccccc2)NC1=O (stereo unspecified)	.	.	.	.	?
CCCOc1ccc(C(=O)NNC(=S)NC(C)=O)cc1	-33.9	.	.	.	.
O=[N+]([O-])c1ccc(OCCCCN2CCCCC2)cc1	.	.	.	.	-58
CN1CCN(CCOc2ccc(Cc3ccccc3)cc2)CC1	.	.	.	.	.
CCc1cccc(NC(=O)CCn2c(=O)c3cccn3c3cccnc32)c1	.	.	.	.	/
Nc1c[n+](N2CCOCC2)no1	/	/	.	/	/
CCOc1ccc(NC(=O)Nc2cc(C(C)C)c(O)cc2C)cc1	-47	.	.	.	.
CCOc1ccc(OCCCCNC(C)(C)C)cc1	-81	.	.	.	.
Cc1ccc2nc(/C(C#N)=C/c3cn[nH]c3-c3ccc(F)cc3)[nH]c2c1	-44.6	.	.	.	.
CCCSc1n[nH]c(NC(C)=O)n1	.	.	.	.	.
CCOc1cccc(C(=O)Nc2ccncc2)c1	-32	.	.	.	.
C=CCc1ccccc1OCC(O)CNC1CCCC1 (stereo unspecified)	.	.	.	.	.
Cc1noc(C)c1C(=O)N1CCC1(C)C(=O)NS(=O)(=O)c1cccc(Cl)c1 (stereo unspecified)	/	/	30.4	/	.
COc1ccc(OCC(=O)Nc2ccc3nn(-c4ccc(OC)cc4)nc3c2)cc1	.	.	62	.	/
O=C(COC(=O)CSc1ccc([N+](=O)[O-])cc1)NCc1ccco1	.	.	.	.	.
COc1ccc(N(Cc2ccccc2)S(=O)(=O)c2cccc(C(=O)NCC3CCCO3)c2)cc1 (stereo unspecified)	-36.8	.	.	.	.
CCOc1ccc(-c2nn(-c3ccccc3)cc2C2NC(=O)NC(C)=C2C(=O)OC(C)C)cc1C (stereo unspecified)	-36.5	.	.	.	/
COc1ccc(-c2nc3n(n2)C(c2ccc(OC)cc2)C(C(=O)Nc2cccnc2)=C(C)N3)cc1 (stereo unspecified)	.	.	.	.	/
CCCNC(=S)Nc1ccc2nc(-c3ccccn3)c(-c3ccccn3)nc2c1	-37	.	.	.	.
COc1ccc(NC(=O)/C(Cl)=C(/Cl)S(=O)Cc2ccccc2Cl)cn1 (stereo unspecified)	.	.	.	.	-96
SMILES	D1 antag	D1 PAM	DRD3 agonist	D1 ag	D3 antag
O=C1c2ccccc2[C@@H]2C[C@@H](O)[C@H](Nc3cccc4ccccc34)CCN12	/	/	.	/	-56
Cc1ccc(S(=O)(=O)N2CCN(Cc3ccco3)CC2)c(C)c1	.	38	.	.	.
O=C(Nc1cccc(C(=O)N2CCCCCC2)c1)c1ccco1	.	.	.	.	?
COc1ccccc1N1CCN(CCCNC(=O)c2cnn(-c3cccc(Cl)c3)c2C2CCN(C(=O)OC(C)(C)C)CC2)CC1	-31	.	.	.	/
CC(C)(C)n1nnnc1C(c1ccccc1)N1CCN(C(=O)c2ccco2)CC1 (stereo unspecified)	/	/	55.8	/	.
O=C(COCc1cc(-c2ccc3c(c2)OCO3)on1)NCc1ccc(F)cc1	.	.	.	.	/
NNC(=O)c1cc2sccc2s1	-35.9	.	.	.	?
COc1ccc(C(CC(=O)NCc2ccccc2)N2Cc3ccccc3C2=O)cc1 (stereo unspecified)	.	.	.	.	/
O=C1COc2cc(S(=O)(=O)CCC(=O)N3CCN(c4cccc(Cl)c4)CC3)c(Cl)cc2N1	.	.	.	.	/
Cn1cc(CNCc2ccccc2OCC(O)CN2CCc3ccccc3C2)cn1 (stereo unspecified)	.	.	.	.	-71
Cc1ccccc1OCCNc1cc(N2CCN(CCO)CC2)ccc1[N+](=O)[O-]	.	.	.	33	-64
CC(=O)CSc1nsc(SCC(C)=O)c1C#N	.	.	.	.	-69.1
CC(=O)Nc1cccc(NC(=O)COc2ccccc2C)c1	-38.7	.	.	.	.
O=C(C1CCCCC1)N(Cc1cccnc1)c1nc2c(F)cccc2s1	/	.	.	.	/
Cc1ccc(C2CC(C(F)(F)F)n3nc(C(=O)NCc4c(C)nn(C)c4C)c(Cl)c3N2)cc1 (stereo unspecified)	.	.	34.1	.	.
CN1/C(=C\P(=O)(N(C)C)N(C)C)C(C)(C)c2ccccc21	-37	.	31	.	.
CC(C)CCNC(=O)CN1C(=O)COc2ccc(S(=O)(=O)N3CCOCC3)cc21	-46.6	.	.	.	/
Cc1ccc(S(=O)(=O)Nc2cccc3c2CCCC3)cc1	-32	.	.	.	.
O=C(CCCN1C(=O)/C(=C\c2cccs2)SC1=S)Nc1cc([N+](=O)[O-])ccc1O	.	.	.	.	-90.3
O=C(NC1CCCC1)c1ccccc1OCc1ccccc1	.	.	.	.	.
COc1cc(Cl)c(C)cc1NC(=O)CSCc1nc(-c2ccc(OC)c(OC)c2)no1	.	.	.	.	/
COc1ccc(C2C(=O)N(C3CCCCCC3)CC(=O)N2CCC2=CCCCC2)cc1 (stereo unspecified)	.	.	.	.	/
CCN(c1ccccc1)c1ncnc2c1cnn2-c1ccc(OC)cc1	.	.	.	.	/
CCCCCc1ccc(OCCC[n+]2ccccc2)c(CCCCC)c1	.	.	.	159	.
Cc1nc2ccc(NC(=O)c3sccc3C)cc2s1	-39	.	.	.	?
Cc1ccc(NC(=S)N/N=C/c2cccn2Cc2ccccc2F)cc1	.	.	.	.	-53
COc1ccccc1NS(=O)(=O)c1cccc(NC(=O)Nc2ccc(Cl)cc2)c1	.	.	.	.	.
N#C/C(=C/C1=C(N2CCOCC2)C(=C/c2cccc([N+](=O)[O-])c2)/CC1)C(=O)Nc1ccccc1F	/	/	38.8	/	.
COc1ccc(S(=O)(=O)N2CCCCC2)cc1N(C)S(=O)(=O)c1ccccc1	.	.	.	.	.

Screening data deposited in PubChem by National Center for Advancing Translational Sciences (NCATS).
